“And” between values parts separate entries of the source, which are not always exact repeats. Identical values can stand only once. The source made the active and inactive calls.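 How the source made its calls, unless noted: active means compounds whose cell count with miR-34 switched on is under 0.7 times the count with it off; inactive means the rest.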

As usually defined, the remaining activity is the signal under treatment as a percentage of the control signal.

Test [1] deals with Aerobactin synthetase IucA (Klebsiella pneumoniae). The experiment in a line: inhibition of K. pneumoniae IucA enzyme – biochemical, Tocris library, absorbance (AID 1345561; call rule not given here;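 further: 100% = enzyme without compound and 0% = no enzyme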). The settings on record: purified IucA enzyme assay, absorbance (OD) read-out; stronger effect = lower value;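 tested at 8 µM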.
Test [2] in a line: viability loss with induced miR-34 in A549 – imaging, A549 dox-inducible miR-34, nuclei and caspase counts, primary screen (AID 1347080). The following applies: A549 miR-34 inducible, Hoechst nuclei count, 48 h.
Test [3] can be described thus: galactose survival enhancers in mitochondrial complex I cybrids – cell-based, galactose medium, ATP luminescence, primary screen (AID 1645843;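 active means z-score of at least 1.8 in each of two replicates, scored against plate mean and spread of sample wells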;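 further: positive z means more ATP and so rescue of galactose-driven cybrid death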). The settings on record: complex I mutant cybrid cells, 72 h, stronger effect = higher value.
The mark [4] stands for this setting: stronger effect = lower value, cell number ratio, induced over uninduced.
The mark [5] stands for this setting: measured here: relative caspase fold change +Dox/-Dox.
Where [6] appears, read: measured here: total cells with miR-34 induction, stronger effect = lower value.
[7] abbreviates: measured here: total cells without miR-34 induction.

As for `CC(C)c1ccc2c(c1)CC[C@H]1[C@](C)(CN)CCC[C@]21C`, in test [1], the remaining activity is 101% (inactive). In addition, the fold change in test [2] (setting [4]) was 0.931 (inactive) and 0.9 (inactive); in test [2] (setting [5]), 0.286 and 1.62. In addition, the cell count is 5370 and 346 in test [2] (setting [6]); 5760 and 384 in test [2] (setting [7]). Besides, in test [3], the z-score is -0.56 (inactive).
Turning to `CC1(C(=O)O)NCCc2cc(O)c(O)cc21` (centres undefined), in test [1], the remaining activity is 123% (inactive). Besides, the figures for the fold change in test [2] (setting [4]) and in test [2] (setting [5]) were 0.987 (inactive) and 0.804, respectively. Further, the figures for the cell count in test [2] (setting [6]) and in test [2] (setting [7]) were 8540 and 8650, respectively. Further, in test [3], the z-score was -0.015 (inactive).
Take `C=CCN1CCN(c2nc3ccccc3nc2C#N)CC1`: in test [1], the remaining activity was 112% (inactive). Further, the fold change was 0.901 (inactive) in test [2] (setting [4]) and 1.37 in test [2] (setting [5]). In addition, the cell count in test [2] (setting [6]) was determined as 8950; in test [2] (setting [7]) it was 9930. In addition, the z-score in test [3] was 0.335 (inactive).
`C[C@H]([C@@H](O)c1ccc(O)cc1)N1CCC(Cc2ccccc2)CC1` (racemic): the remaining activity in test [1] is 93.2% (inactive). Also, the fold change in test [2] (setting [4]) is 0.927 (inactive); in test [2] (setting [5]) it was 0.793. The cell count in test [2] (setting [6]) is 8080; in test [2] (setting [7]), 8720. Besides, the z-score in test [3] was -1.02 (inactive).
Regarding `Cc1nn(C)c2nc(NNC(=O)Nc3cc(Cl)nc(Cl)c3)cc(C(C)C)c12`, in test [1], the remaining activity is 121% (inactive). Further, the fold change is 0.867 (inactive) and 1.06 (inactive) in test [2] (setting [4]); 1.04 and 1.03 in test [2] (setting [5]). Also, the cell count was 5060 and 4050 in test [2] (setting [6]); 5840 and 3820 in test [2] (setting [7]). The z-score in test [3] is -0.55 (inactive).
In the case of `CCCCn1c(=O)c2[nH]c(C34CC5CC(CC3C5)C4)nc2n(CCCO)c1=O`, in test [1], the remaining activity is 106% (inactive). In addition, the figures for the fold change in test [2] (setting [4]) and in test [2] (setting [5]) were 1.02 (inactive) and 1.81, respectively. The figures for the cell count in test [2] (setting [6]) and in test [2] (setting [7]) were 5180 and 5060, respectively. Moreover, the z-score in test [3] is 0.41 (inactive).
Consider `CCCn1c(=O)c2[nH]c(-c3ccccc3)nc2n(CCC)c1=O`, for which the remaining activity in test [1] was 113% (inactive). Moreover, the figures for the fold change in test [2] (setting [4]) and in test [2] (setting [5]) were 1.13 (inactive) and 0.687, respectively. In addition, the figures for the cell count in test [2] (setting [6]) and in test [2] (setting [7]) were 4790 and 4230, respectively. Further, in test [3], the z-score was -0.115 (inactive).
Regarding `O=S(c1ccccc1)c1ccc2nnnn2n1` (centres undefined), the remaining activity in test [1] is 106% (inactive). The fold change in test [2] (setting [4]) was 1.59 (inactive); in test [2] (setting [5]) it was 0.481. The cell count in test [2] (setting [6]) is 3220; in test [2] (setting [7]), 2020. Besides, the z-score in test [3] was -0.805 (inactive).
Take `OC(CCCN1CCN(c2ncc(F)cn2)CC1)c1ccc(F)cc1` (centres undefined): the remaining activity in test [1] is 116% (inactive). The figures for the fold change in test [2] (setting [4]) and in test [2] (setting [5]) were 0.931 (inactive) and 0.869, respectively. Besides, the results for the cell count in test [2] (setting [6]) and in test [2] (setting [7]) were 7880 and 8470, respectively. Besides, the z-score in test [3] is -0.495 (inactive).
Take `COc1cc(N)c(Cl)cc1C(=O)CCC1CCN(CCNS(C)(=O)=O)CC1`: the remaining activity in test [1] is 97.5% (inactive). In addition, the fold change was 0.928 (inactive) in test [2] (setting [4]) and 0.69 in test [2] (setting [5]). For the same compound, the cell count came to 9240 in test [2] (setting [6]) and 9960 in test [2] (setting [7]). In test [3], the z-score is 1.25 (inactive).
Take `C/C=C1/C(=O)C[C@H]2[C@@H]3CCC4=CC(=O)CC[C@]4(C)[C@H]3CC[C@]12C`: the remaining activity in test [1] was 104% (inactive). Moreover, the fold change in test [2] (setting [4]) is 0.844 (inactive); in test [2] (setting [5]), 3.69. Also, the cell count in test [2] (setting [6]) amounted to 6570; in test [2] (setting [7]), 7790. Besides, the z-score in test [3] was -0.33 (inactive).
Turning to `O=C1c2ccccc2CCC1CNCCc1ccc(O)cc1` (centres undefined), in test [1], the remaining activity was 104% (inactive). Further, the fold change is 0.994 (inactive) in test [2] (setting [4]) and 0.835 in test [2] (setting [5]). The cell count in test [2] (setting [6]) is 8920; in test [2] (setting [7]), 8970. Besides, the z-score in test [3] was -1.23 (inactive).
As for `NC(C(=O)O)c1nn[nH]n1` (centres undefined), the remaining activity in test [1] is 102% (inactive). Further, the figures for the fold change in test [2] (setting [4]) and in test [2] (setting [5]) were 1.01 (inactive) and 0.805, respectively. The cell count amounted to 9500 in test [2] (setting [6]) and 9360 in test [2] (setting [7]). In addition, in test [3], the z-score is -0.46 (inactive).
On to `Cc1ccc(NC(=O)C(C)C)cc1C1CCN(Cc2ccc(Oc3ccc(F)c(F)c3)cc2)CC1`, for which the remaining activity in test [1] is 107% (inactive). Besides, the fold change is 1.03 (inactive) in test [2] (setting [4]) and 0.737 in test [2] (setting [5]). Moreover, the figures for the cell count in test [2] (setting [6]) and in test [2] (setting [7]) were 1330 and 1290, respectively. The z-score in test [3] is -0.705 (inactive).
Consider `COc1ccc(C2CC(c3c(O)cc(C)oc3=O)=NCCS2)c(OC)c1` (centres undefined), for which, in test [1], the remaining activity was 98.6% (inactive). In addition, the results for the fold change in test [2] (setting [4]) and in test [2] (setting [5]) were 1.45 (inactive) and 2.3, respectively. Also, the values for the cell count in test [2] (setting [6]) and in test [2] (setting [7]) were 1350 and 929, respectively. Also, in test [3], the z-score is -0.235 (inactive).
Consider `N[C@@H](C(=O)O)[C@@H](OCc1ccccc1)C(=O)O` (racemic), for which, in test [1], the remaining activity was 110% (inactive). In addition, the fold change was 0.921 (inactive) in test [2] (setting [4]) and 1.02 in test [2] (setting [5]). The cell count in test [2] (setting [6]) was 8010; in test [2] (setting [7]), 8700. For the same compound, the z-score in test [3] was 0.315 (inactive).
Regarding `O=C(O)Cc1cc2ccccc2nc1C(=O)O`, the remaining activity in test [1] is 129% (inactive). Further, the fold change in test [2] (setting [4]) is 0.938 (inactive); in test [2] (setting [5]) it was 1.06. The cell count is 8250 in test [2] (setting [6]) and 8790 in test [2] (setting [7]). Besides, the z-score in test [3] was 0.145 (inactive).
On to `CC(C)NCC(O)COc1ccccc1-n1cccc1` (centres undefined), for which the remaining activity in test [1] is 99.6% (inactive). Besides, the fold change in test [2] (setting [4]) was 0.968 (inactive); in test [2] (setting [5]) it was 0.992. Moreover, the cell count in test [2] (setting [6]) was found to be 8690; in test [2] (setting [7]), 8980. Further, in test [3], the z-score is -0.43 (inactive).
As for `Cc1ccc(/C=C2\CNC/C(=C\c3ccc(C)cc3)C2=O)cc1`, the remaining activity in test [1] is 95.5% (inactive). Further, the results for the fold change in test [2] (setting [4]) and in test [2] (setting [5]) were 0.9 (inactive) and 0.964, respectively. Also, the cell count in test [2] (setting [6]) was found to be 500; in test [2] (setting [7]), 556. Further, the z-score in test [3] is -0.645 (inactive).
